The target of test [1] is T1, Hexokinase-4 (Homo sapiens) + Glucokinase regulatory protein (Homo sapiens) (UniProt P35557+Q14397). In words: qHTS assay for inhibitors of recombinant human GCK-GKRP interaction: ADP-Glo assay (AID 743206).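 Also: plate controls were DMSO plus enzyme for no effect and no enzyme for full effect.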 In short, it runs like this:
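Pin-transferred compounds meet a 15 nM GST-GCK/15 nM FLAG-GKRP/2 uM S6P mix (dispense concentrations). ATP is then added to 0.4 mM final with 5 mM glucose, and the reaction runs 60 min at room temperature. ADP is quantified luminescently.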
For orientation: Quantitative high-throughput screening tests each substance at several concentrations.

For test [2], the target named is T1, Hexokinase-4 (Homo sapiens) + Glucokinase regulatory protein (Homo sapiens). In words: qHTS assay for inhibitors of recombinant human GCK-GKRP interaction: HTRF assay (AID 743207).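 Also: 0% = DMSO with GCK present and -100% = DMSO wells lacking GCK.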 In short, it runs like this: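 HTRF binding of 5 nM GST-GCK and 5 nM FLAG-GKRP with 2 uM S6P in pH 7.1 Hepes buffer (MgCl2, KCl, DTT, Tween 20, BSA). Anti-FLAG XL665 and anti-GST donor added, 60 min at room temperature; 665/615 nm read, normalized to with- and without-GCK controls.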

Test [3] is described as follows: qHTS Assay for Identifying Gametocytocidal Compounds (AID 743244). Also: potency is read from the fitted curve at half-maximal effect.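 As to max response: % is scaled to controls: 0 for no effect and ±100 for the full control effect; actives lower the fluorescent signal which means gametocytes are killed.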 The conditions noted are these: P. falciparum 3D7 stage III-V gametocytes, alamarBlue, 72 h; max response: stronger effect = lower value. The method in brief: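 Compounds are pinned into medium, gametocytes (stage III–V, 3D7, 20,000 cells/well) added, and plates held 72 h at 37 °C in 5% CO2. AlamarBlue follows for 24 h before fluorescence reading.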

Test [4] is described as follows: qHTS profiling of the MIPE4 collection as inhibitors of Plasmodium falciparum (3D7) proliferation (AID 743344; call rule not given here;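 also: scaled between DMSO vehicle wells and 0.29 µM artemisinin as full inhibition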). Conditions: P. falciparum 3D7 in erythrocytes, SYBR Green DNA fluorescence, 72 h; at 28.5 µM (top of the series) unless noted. In short, it runs like this:
(§1)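 Parasite DNA was quantified by SYBR Green I fluorescence (ex 485, em 535 nm) after overnight lysis in saponin/Triton buffer at room temperature. Cultures at 0.3% parasitemia and 2.5% hematocrit were first exposed to compound for 72 h at 37 C; signals were normalised to artemisinin (0.29 uM) and vehicle wells.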

Test [5] can be described thus: qHTS profiling of the MIPE4 collection as inhibitors of Plasmodium falciparum (DD2) proliferation (AID 743345; call rule not given here). The conditions noted are these: P. falciparum Dd2 in erythrocytes, SYBR Green DNA, 72 h; at 28.5 µM (top of the series) unless noted. In short, it runs like this:
as §1

Test [6] is described as follows: qHTS profiling of the MIPE4 collection as inhibitors of Plasmodium falciparum (DD2) proliferation (Rep 2) (AID 743346; call rule not given here). Conditions: P. falciparum Dd2 in erythrocytes, SYBR Green DNA, 72 h; at 28.5 µM (top of the series) unless noted. The method in brief: as §1
A short description of test [7]: qHTS profiling of the MIPE4 collection as inhibitors of Plasmodium falciparum (HB3) proliferation (AID 743347; call rule not given here;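 also: plate controls were DMSO vehicle wells for no effect and artemisinin wells for full effect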). Conditions: P. falciparum HB3 in erythrocytes, SYBR Green DNA, 72 h; at 28.5 µM (top of the series) unless noted. The method in brief: as §1
The nature of test [8]: High-throughput drug toxicity screening in the BPDCN cell line Cal-1 (AID 1224825; call rule not given here). The conditions noted are these: Cal-1 BPDCN cell viability, qHTS; at 45.8 µM (top of the series) unless noted. In short, it runs like this:
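CellTiter-Glo luminescence after 48 h compound exposure; percent activity scaled with DMSO as 100% and bortezomib (9.2 uM final) as 0%. Cal-1 cells seeded at 500/well in RPMI, 10% FBS, no phenol red.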

The nature of test [9]: qHTS assay for measurement of the activity of small molecule inhibitors on Zika virus induced Caspase-3 activity in human iPSC derived neural progenitor cells (hNPCs) (AID 1224857). Also: % of control where 0% means no effect; nearly all actives have a fitted effect of over 65% in size. In short, it runs like this:
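Pretreat hNPCs with compound 1 h; infect ZIKV 2 FFU/cell; 6 h 37 C, 5% CO2; Caspase-Glo 3/7, 30 min RT; luminescence; normalize to no-virus and virus-only wells.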

A short description of test [10]: qHTS assay for measurement of the activity of small molecule inhibitors on Zika virus induced Caspase-3 activity in human astrocytoma cells (AID 1224859).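 Also: plate controls were ZIKV-infected untreated cells for no effect and uninfected cells for full effect.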 The method in brief:
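Human SNB-19 astrocytoma cells in RPMI 1640 with 10% FBS receive compound one hour ahead of Zika virus at 2 FFU/cell. After 6 h infection, caspase-3/7 activity is detected by Caspase-Glo luminescence.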

Test [11] is described as follows: qHTS Screen of the MIPE 4.0 Collection Against Ewings Sarcoma (TC71) (AID 1259253). Also: nearly all actives have a fitted effect of over 40% in size. Also: potency is read from the fitted curve at half-maximal effect. The method in brief: (§2)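 Dose series incubated 48 h with cells in RPMI plus 5% FBS, glutamine and penicillin/streptomycin; cell viability then quantified via CellTiter-Glo.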
A short description of test [12]: qHTS Screen of the MIPE 4.0 Collection Against Ewings Sarcoma (EW8) (AID 1259255). Also: nearly all actives have a fitted effect of over 35% in size. Also: potency is read from the fitted curve at half-maximal effect.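 As to viability: 100% = DMSO-treated cells and 0% = medium-only wells without cells.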 The method in brief: as §2
The nature of test [13]: qHTS Screen of the MIPE 4.0 Collection Against Ewings Sarcoma (RDES) (AID 1259252). Also: nearly all actives have a fitted effect of over 35% in size. Also: potency is read from the fitted curve at half-maximal effect. The method in brief: as §2
Test [14] can be described thus: qHTS Screen of the MIPE 4.0 Collection Against Ewings Sarcoma (TC32) (AID 1259256). Also: nearly all actives have a fitted effect of over 45% in size. Also: potency is read from the fitted curve at half-maximal effect. The method in brief:
as §2

Test [15] in a line: qHTS assay for cell viability of HEK293 cells (AID 743288). Also: % is scaled to controls: 0 for no effect and ±100 for the full control effect; nearly all actives have a fitted effect of over 50% in size. The conditions noted are these: ATP luminescence (CellTiter-Glo), 18 h; max response: stronger effect = lower value. The method in brief:
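Steps: plate 2,000 parental HEK293 cells per well; incubate ≥5 h, 37 C; add compounds in DMSO; incubate 18 h, 37 C; add CellTiter-Glo; wait 30 min at room temperature; read luminescence.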

The nature of test [16]: qHTS assay for cell viability of the p53RE-bla HCT-116 cell line (AID 743292). Also: % is scaled to controls: 0 for no effect and ±100 for the full control effect; nearly all actives have a fitted effect of over 55% in size. The method in brief:
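In this qHTS counter-screen, metabolically competent p53RE-bla HCT-116 cells were counted via their ATP content. Compounds were applied for 16 h at 37 C and luciferase-coupled luminescence was measured.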

A short description of test [17]: qHTS profiling for inhibitors of Plasmodium falciparum (3D7) proliferation (AID 743322).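 Also: infected erythrocytes exposed to compound for 72 h before lysis; 100% = DMSO vehicle wells and 0% = 0.29 µM artemisinin.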 Conditions: P. falciparum 3D7 proliferation, at 28.7 µM (top of the series). In short, it runs like this:
as §1

Test [18] can be described thus: qHTS profiling for inhibitors of Plasmodium falciparum (DD2) proliferation (AID 743323; call rule not given here). Conditions: at 28.7 µM (top of the series), lower = more inhibition. In short, it runs like this:
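1536-well qHTS; infected RBCs 0.3% parasitemia/2.5% Hct final; cpd 72 h 37 C 5% CO2; lysis buffer + SYBR Green I, o/n RT dark; FI 485/535; norm. to 0.29 uM artemisinin and DMSO, plate-stack corrected.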

A short description of test [19]: qHTS profiling for inhibitors of Plasmodium falciparum (HB3) proliferation (AID 743324).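 Also: 100% = DMSO vehicle wells and 0% = artemisinin-treated control wells.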 The conditions noted are these: Plasmodium falciparum HB3 blood-stage proliferation; at 28.7 µM (top of the series). In short, it runs like this: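 SYBR Green fluorescence (485 ex/535 em) of lysed cultures, incubated overnight at room temperature in the dark, quantifies parasite DNA. Infected erythrocytes at 0.3% parasitemia and 2.5% hematocrit were exposed 72 h; values normalized to DMSO and 0.29 uM artemisinin controls.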

“And” between values parts separate entries of the source, which are not always exact repeats. Equal entries are not always repeated. Results filed as inconclusive are left out. The source made the active and inactive calls. Unless noted, calls follow the shape of the dose curve; as a rule, active = well fitted curve in the direction sought with a large enough effect; inconclusive = small, poorly fitted or top-dose-only effect, or another doubt; inactive = no such curve, though single readings can be large; an effect the other way counts as inactive or inconclusive.

T1 sequence (P35557 whole entry, looked up): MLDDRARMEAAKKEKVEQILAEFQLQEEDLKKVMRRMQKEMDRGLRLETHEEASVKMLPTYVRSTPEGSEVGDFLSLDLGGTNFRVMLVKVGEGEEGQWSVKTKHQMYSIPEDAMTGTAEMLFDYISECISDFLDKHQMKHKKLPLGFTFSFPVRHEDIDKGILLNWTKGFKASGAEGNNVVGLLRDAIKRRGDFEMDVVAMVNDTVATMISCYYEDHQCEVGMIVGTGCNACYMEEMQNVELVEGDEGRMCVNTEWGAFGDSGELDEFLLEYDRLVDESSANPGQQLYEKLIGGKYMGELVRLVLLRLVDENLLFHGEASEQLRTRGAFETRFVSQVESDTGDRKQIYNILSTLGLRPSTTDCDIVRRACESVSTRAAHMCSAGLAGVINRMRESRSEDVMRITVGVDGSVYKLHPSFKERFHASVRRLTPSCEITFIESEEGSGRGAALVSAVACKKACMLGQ
T1 sequence (Q14397 whole entry, looked up): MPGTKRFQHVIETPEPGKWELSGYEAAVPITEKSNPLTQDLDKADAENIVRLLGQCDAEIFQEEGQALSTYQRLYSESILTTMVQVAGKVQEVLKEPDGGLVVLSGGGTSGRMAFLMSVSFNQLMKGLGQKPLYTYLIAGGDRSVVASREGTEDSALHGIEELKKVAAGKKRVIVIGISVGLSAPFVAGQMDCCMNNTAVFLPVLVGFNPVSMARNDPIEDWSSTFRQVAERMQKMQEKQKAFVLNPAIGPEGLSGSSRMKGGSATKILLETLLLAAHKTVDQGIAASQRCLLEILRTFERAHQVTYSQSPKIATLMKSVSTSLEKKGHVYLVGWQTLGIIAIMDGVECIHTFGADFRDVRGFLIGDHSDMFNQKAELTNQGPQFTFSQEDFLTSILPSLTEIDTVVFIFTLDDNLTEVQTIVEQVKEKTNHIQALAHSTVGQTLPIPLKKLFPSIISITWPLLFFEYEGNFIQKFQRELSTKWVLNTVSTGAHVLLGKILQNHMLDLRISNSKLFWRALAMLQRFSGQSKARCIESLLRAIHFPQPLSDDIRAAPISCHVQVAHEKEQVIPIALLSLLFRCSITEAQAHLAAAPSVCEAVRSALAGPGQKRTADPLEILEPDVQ

As to `CCCNCC(O)COc1ccccc1C(=O)CCc1ccccc1` (stereo not given), the Potency entry in test [1], in test [2], in test [9] and in test [10] was “inactive” throughout. The Potency was 3.16 µM (active) and 1.78 µM (active) in test [3]; 14.8 µM (active) in test [11]; 20.9 µM (active) in test [12]. This compound had a parasite growth, % of DMSO control in test [4] of 5.54%. Also, in test [5], the parasite growth remaining, % of DMSO control (lower = more inhibition) worked out at 6.97%. Also, the parasite growth, % of control (lower = inhibition) in test [6] worked out at 15.6%. Also, the growth, % of control in test [7] amounted to 6.85%. The viability (% of control) in test [8] was determined as 1.7%.

Consider `COc1nc(C)nc(Cl)c1NC1=NCCN1`, for which the Potency entry in test [2], in [9], in test [10], in test [13], in test [11] and in [12] was “inactive” throughout. The Potency result in [14] is “inactive”. In test [3], the max response was 0.253% (inactive) and 33% (inactive). Also, the parasite growth, % of DMSO control in test [4] turned out to be 89.8%. Further, the parasite growth remaining, % of DMSO control (lower = more inhibition) in test [5] turned out to be 89.9%. Besides, the parasite growth, % of control (lower = inhibition) in test [6] is 92.6%. This compound also came in with a growth, % of control in [7] of 98.4%. Besides, in [8], the viability (% of control) was determined as 97.7%.

Regarding `CC(C)NCC(O)COc1ccc(CCOCC2CC2)cc1` (stereo not given), the Potency result in [1], in test [9], in [13], in [11] and in test [14] was “inactive” in each case. Besides, the max response in test [3] was -0.0756% (inactive) and 27.3% (inactive). Also, the parasite growth, % of DMSO control in [4] was 77%. Moreover, the parasite growth remaining, % of DMSO control (lower = more inhibition) in test [5] came out at 89.8%. For the same compound, the parasite growth, % of control (lower = inhibition) in [6] came out at 46.9%. In test [7], this compound gave a growth, % of control of 57.9%. Also, the viability (% of control) in [8] was determined as 97%.

On to `Cc1cn([C@H]2C[C@H](N=[N+]=[N-])[C@@H](CO)O2)c(=O)[nH]c1=O`, for which the Potency result in test [1], in test [2], in test [16], in [9], in [13] and in test [11] was “inactive” in each case. Further, the Potency entry in [12] and in test [14] was “inactive” in each case. Also, the max response was 21.9% (inactive) and 0.942% (inactive) and 16% (inactive) in test [3]; -21.7% (inactive) in [15]. The parasite growth, % of DMSO control in test [4] came out at 412%. Further, the parasite growth remaining, % of DMSO control (lower = more inhibition) in test [5] was 109%. In addition, the parasite growth, % of control (lower = inhibition) in [6] turned out to be 117%. The compound also returned a growth, % of control in [7] of 588%. The viability (% of control) in [8] is 78.5%.

In the case of `O=C(C1CCCCC1)N1CC(=O)N2CCc3ccccc3C2C1` (stereo not given), the max response in test [3] is 3.64% (inactive) and 8.77% (inactive). Also, the parasite growth, % of DMSO control in [4] was determined as 61.4%. Moreover, the parasite growth remaining, % of DMSO control (lower = more inhibition) in test [5] is 89.3%. Besides, in test [8], the viability (% of control) was found to be 105%. For the same compound, the Potency entry in test [9], in [10], in test [12] and in test [14] was “inactive” throughout.

In the case of `CS(=O)(=O)CCNCc1ccc(-c2ccc3ncnc(Nc4ccc(OCc5cccc(F)c5)c(Cl)c4)c3c2)o1`, the max response in test [3] is -3.58% (inactive) and 12% (inactive). The compound also yielded a remaining parasite growth % (stronger effect = lower value) in [17] of 0.561%. In test [18], this compound displayed an activity, percent of control of 12.2%. The compound also displayed a remaining proliferation (% of control), lower = more inhibition in [19] of 1.42%. Also, the parasite growth, % of DMSO control in [4] is 8.87%. Besides, the parasite growth remaining, % of DMSO control (lower = more inhibition) in test [5] was 7.86%. The parasite growth, % of control (lower = inhibition) in [6] worked out at 51.8%. In test [7], this compound came in with a growth, % of control of 13%. Besides, in test [8], the viability (% of control) came to 2.82%. The Potency result in test [9] and in test [10] was “inactive” throughout. In addition, the Potency is 590 nM (active) in [13], 2 µM (active) in [11], 8.33 µM (active) in [12] and 13.2 µM (active) in [14].

Consider `OCCN(CCO)c1nc(N2CCCCC2)c2nc(N(CCO)CCO)nc(N3CCCCC3)c2n1`, for which, in test [3], the max response is 7.4% (inactive). Moreover, in test [6], the parasite growth, % of control (lower = inhibition) was 36.9%. In addition, in [8], the viability (% of control) turned out to be 95.3%. Also, the Potency entry in [9] and in test [10] was “inactive” throughout. In test [11], the Potency is 20.9 µM (active).

(Values after PubChem BioAssay (NCATS).)
